Test results reported in PubChem BioAssay AID624300 (Southern Research Specialized Biocontainment Screening …, 2012).
The whole screen tested about 2,400 compounds, of which about 360 (15%) were called active.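 The calls were made as follows: active = viability falls under 70% at one or more tested concentrations, taken as toxicity; inactive = viability stays over 70% at every dose.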 Not all results are given here. A call without a number means that no potency is given here. Potency and affinity values are given separately.

Assay: HeLa cell cytotoxicity, dose response, cytotoxicity control for MgcRacGAP inhibitor project (AID 624300)
Details: CellTiter-Glo luminescence, 24 h; series mostly up to 100 µM

| SMILES | outcome |
| --- | --- |
| Cc1cc(-c2n[nH]c(=S)n2/N=C/c2cccc(O)c2)n[nH]1 | inactive |
| COc1ccc(NC2CCCN(C(=O)c3cccc(N4CCNC4=O)c3)C2)cc1 (stereo not given) | inactive |
| COc1cccc(Oc2cn[nH]c2-c2ccc(O)cc2O)c1 | inactive |
| COc1ccc(Oc2c(-c3ccc(O)cc3O)n[nH]c2C)cc1 | inactive |
| CC1=NN(C(N)=S)C(=O)C1N=Nc1ccc(O)cc1 (stereo not given) | inactive |
| O=C(O)c1ccc2c(c1)[C@@H]1C=CC[C@@H]1[C@H](c1ccccn1)N2 | inactive |
| CCN(CC)c1ccc(NC(=O)CNCc2ccccc2Cl)c(C)c1 | inactive |
| COc1ccc(CNc2ncc(-c3ccc(F)cc3)n2C)cc1OC | inactive |
| COc1ccc(CNc2ncc(-c3ccccc3)n2C)c(OC)c1OC | inactive |
| CCN1C(=O)c2ccc(C(=O)Nc3ccc(O)cc3C)cc2C1=O | inactive |
| CCn1nc(CC(C)C)cc1C(=O)N1CCCC(Nc2ccc(OC)cc2)C1 (stereo not given) | inactive |
| CN1CCc2c1nc1ccccc1c2NC(=O)CN1CCCC1 | inactive |
| CC(C)NCC(=O)Nc1c2c(nc3ccccc13)CCC2 | inactive |
| Cc1sc2c3ccsc3ccc2[n+]1C | inactive |
| CC(C)(C)N(Cc1ccc2c(c1)OCO2)C(=O)/C=C\S(=O)c1ccccc1 (stereo not given) | inactive |
| COc1ccc(C2NC(=O)C(C#N)=C(S)N2c2cccc(C)c2)cc1OC (stereo not given) | inactive |
| CN(C)CCO/N=C(\c1ccc(Br)cc1)c1cccnc1 | inactive |
| COC(=O)c1ccc(NCc2c(O)ccc(O)c2Br)cc1Cl | inactive |
| COC(=O)c1ccc(C(=O)OCCCc2nc3ccc(N)cc3[nH]2)cc1 | inactive |
| CCOC(=O)c1[nH]c2ccccc2c1NC(=S)Nc1cccc(C)c1C | inactive |
| Cc1ccc(-c2n[nH]c(=S)n2/N=C/c2ccc(C(=O)O)cc2)cc1 | inactive |
| COc1ccc2cc(OCC(=O)NNC(=O)Nc3ccc(F)cc3)ccc2c1 | inactive |
| Oc1ccc(CCc2ccccn2)cc1 | inactive |
| CC(=O)NC(Cc1ccccc1)C(=O)Oc1ccc2ccccc2c1 (stereo not given) | inactive |

| SMILES | outcome |
| --- | --- |
| CN1C(=O)/C(=C/C=C2/CCCN2C)N(C)C1=S | inactive |
| Oc1ccc(Nc2ncnc3ccccc23)cc1 | inactive |
| Cc1nc(Nc2ccc(O)cc2)c2c3c(sc2n1)CCCC3 | inactive |
| Cc1cccc(Nc2c(-c3ccc(O)cc3)nc3ncccn23)c1 | inactive |
| COc1ccc(/C=N/N2CCN(C)CC2)cc1O | inactive |
| CC1=NOC(=O)/C1=C\c1ccc(-c2ccc(Cl)c(C(=O)O)c2)o1 | inactive |
| O=c1nc2s/c(=C\c3ccc(-c4ccccc4[N+](=O)[O-])o3)c(=O)n2nc1-c1ccccc1 | inactive |
| C=CCn1c(SCC(=O)Nc2ccc(N(C)C)cc2)nnc1-c1cccc(C)c1 | inactive |
| COc1ccc(NC2CCCN(C(=O)CCC3=NNC(=O)CC3)C2)cc1 (stereo not given) | inactive |
| COc1ccc(N2CCN(S(=O)(=O)c3c(C)nc4scc(C)n4c3=O)CC2)cc1 | inactive |
| N/N=C(\Cc1cscn1)c1ccc(O)cc1O | inactive |
| O=C(CN1CCN(c2ccc(O)cc2)CC1)Nc1ccc2c(c1)OCCCO2 | inactive |
| Nc1nc2c(s1)CCc1ccccc1-2 | inactive |
| COc1ccc2c(C)cc3n[nH]c(=S)n3c2c1 | inactive |
| NNc1ccc([N+](=O)[O-])c2[nH][nH]c(=O)c12 | inactive |
| Oc1ccc(C=NNc2nc3ccccc3s2)c(O)c1 | inactive |
| CN(C)c1ccc(/C=N\Nc2ccccn2)cc1 | inactive |
| CCN(CC)c1ccc(/C=N/Nc2nc(C)cc(C)n2)c(O)c1 | inactive |
| Cc1nc2ccccc2nc1N/N=C/c1ccc(O)cc1 | inactive |
| COc1cc(/C=N/Nc2cc(C)nc(NS(=O)(=O)c3ccccc3)n2)ccc1O | inactive |
| COc1ccc(-c2cnnc(N/N=C/c3ccc(O)c(O)c3)n2)cc1 | inactive |
| COc1ccc(NCc2ccsc2)cc1 | inactive |
| COc1ccc(NC2CCCN(C(=O)CN3CCOC3=O)C2)cc1 (stereo not given) | inactive |
| CC1(C)CC(=O)C(C=Nc2ccc(N)cc2)=C(O)C1 | inactive |

| SMILES | outcome |
| --- | --- |
| COc1cc(/C=C/C(=O)OCC(=O)N2CC3(C)CC2CC(C)(C)C3)ccc1O (stereo not given) | inactive |
| Cn1c(=O)[nH]c(=O)c2c1[nH]c(=S)n2CCCc1ccccc1 | inactive |
| Cn1c(=O)c2[nH]c(=S)n(Cc3ccccc3)c2n(C)c1=O | inactive |
| CN(C)c1ccc(NC(=S)NCC2CCCO2)cc1 (stereo not given) | inactive |
| Cc1sc2ccc3sccc3c2[n+]1C | inactive |
| Cc1cc(N(C)C)ccc1N=Nc1ccc(N)cc1 | inactive |
| O=C(CN1CCN(c2ncccn2)CC1)N1CCCC1 | inactive |
| Cc1ccccc1SCC(=O)OCC(=O)Nc1ccc(N(C)C)cc1 | inactive |
| Cc1nc2ccc(C(=O)Nc3ccc(N(C)C)cc3)cc2s1 | inactive |
| CC(C)c1nc(SCC(=O)Nc2ccc(N(C)C)cc2)c2ccccc2n1 | inactive |
| CCn1c(SCC(=O)Nc2ccc(N(C)C)cc2)nnc1-c1cccc(C)c1 | inactive |
| COc1cc(/C=N/NC(=O)CNc2n[nH]c(=O)[nH]c2=O)ccc1O | inactive |
| CSc1ccc(CN2CCC(N3CC(C)OC(C)C3)CC2)cc1 (stereo not given) | inactive |
| C=CCn1c(SCC(=O)c2ccc(O)c(O)c2)nnc1-c1cccc(OC)c1 | inactive |
| CCn1c(CSc2nc3ccccc3s2)nnc1SCC(=O)c1ccc(O)c(O)c1 | inactive |
| CN(C)c1ccc(NS(=O)(=O)c2ccc(Cl)cc2)cc1 | inactive |
| CS(=O)(=O)N1CCN(C2C3CC4CC(C3)CC2C4)CC1 (stereo not given) | inactive |
| COc1cc(/C=N/NC(=O)c2ccc(-n3cccc3)cc2)ccc1O | inactive |
| O=C(N/N=C/c1ccc(O)cc1)c1cccc(C(F)(F)F)c1 | inactive |
| Fc1ccc(CN2CCN(C(c3ccccc3)c3ccccc3)CC2)cc1 | inactive |
| COc1cc(/C=N\NC(=O)c2ccc(Cn3nc([N+](=O)[O-])c(Cl)c3C)o2)ccc1O | inactive |
| O=C(O)c1cc(N2C(=O)C=CC2=O)cc(N2C(=O)C=CC2=O)c1 | inactive |
| Oc1ccc2c(ccc3[nH]cnc32)c1 | inactive |
| Nc1ccc2[nH]c(=S)[nH]c2c1 | inactive |

| SMILES | outcome |
| --- | --- |
| Cc1ccc(Nc2n[nH]c(=S)s2)cc1 | inactive |
| COc1ccc(N2CCN(c3ccc(C(N)=O)cc3[N+](=O)[O-])CC2)cc1 | inactive |
| Cc1sc2ncnc(N(C)CCc3ccccn3)c2c1C | inactive |
| CCOC(=O)c1c(C)[nH]sc1=S | inactive |
| CCN(CC)c1ccc(NC(=O)CSC(=O)c2ccccc2)cc1 | inactive |
| CCN(CC)c1ccc(/C=N/O)cc1 | inactive |
| CCN(CC)c1ccc(NC(=O)Nc2ccccc2)cc1 | inactive |
| CCN(CC)c1ccc(NC(=O)C2CCCC2)cc1 | inactive |
| CCN(CC)c1ccc(/C=N/N2CCOCC2)c(O)c1 | inactive |
| CN(C)c1ccc(/C=N/N2CCN(Cc3ccccc3Cl)CC2)cc1 | inactive |
| CCOc1cc(/C=C2\SC(=O)N=C2N)ccc1O | inactive |
| C=CCN(CC=C)C(=O)C1CCN(Cc2ccc(OCc3ccccc3)cc2)CC1 | inactive |
| CC1=CC(C)(C)N(C(=O)CNC2CCCC2)c2cc(C)ccc21 | inactive |
| COc1ccc(N2CCN(C(=O)NC3CCCCC3)CC2)cc1 | inactive |
| COc1cc(/C=N\NC(=O)c2c(C)nc3cc(C)ccn23)ccc1O | inactive |
| CN(C)c1ccc(NC(=O)CN2C(=O)c3ccccc3C2=O)cc1 | inactive |
| O=C1C(Cl)=C(NCCc2ccccc2)C(=O)c2ccccc21 | inactive |
| O=S1(=O)N=C(Nc2ccc(O)cc2)c2ccccc21 | inactive |
| O=C(NN=Cc1ccc(O)cc1O)c1ccccc1NS(=O)(=O)c1cccs1 | inactive |
| COc1ccc(Nc2ccc3ccccc3c2)cc1 | inactive |
| COc1ccc(O/C(=N\S(=O)(=O)c2ccccc2)c2ccccc2)cc1 | inactive |
| COc1ccc(C=C2C(=O)c3ccccc3C2=O)cc1O | inactive |
| O=C(CNC(=O)c1cccnc1)N/N=C/c1ccc(O)cc1O | inactive |
| COc1cc(/C=C/C(=O)OCC(=O)c2ccc[nH]2)ccc1O | inactive |

| SMILES | outcome |
| --- | --- |
| COCCNCC(=O)Nc1nc(C)cs1 | inactive |
| Cc1ccc(CNc2ccc(N3CCOCC3)cc2)s1 | inactive |
| CN(C1CCCCC1)S(=O)(=O)c1cccc2nsnc12 | inactive |
| COc1cc(/C=N/NC(=O)C2CCN(CC(O)COCc3ccccc3)CC2)ccc1O (stereo not given) | inactive |
| COc1cc(/C=N/NC(=O)CNC(=O)c2ccco2)ccc1O | inactive |
| O=C(/C(=C/c1ccccc1)n1cncn1)c1ccc(Cl)cc1Cl | inactive |
| Cc1ccn2c(Nc3ccc4c(c3)OCO4)c(-c3ccc(O)cc3)nc2c1 | inactive |
| COc1cc(-c2nc3cnccn3c2Nc2ccc(C)cc2)ccc1O | inactive |
| CCOc1ccc(N)cc1OC | inactive |
| Cc1cc(Cl)cc2sc(=S)[nH]c12 | inactive |
| NC(=S)N/N=C/c1cccc(O)c1O | inactive |
| O=C(CNc1ccc2c(c1)OCO2)N/N=C\c1ccccc1Cl | inactive |
| Cc1ccc(C2CC(=O)N3CN(c4ccc(Br)cc4)CSC3=C2C#N)o1 (stereo not given) | inactive |
| OC1CCN(C(=S)Nc2ccc(Nc3ccccc3)cc2)CC1 | inactive |
| Nc1ccc(N2CCN(c3ccc(Cl)c(Cl)c3)CC2)cc1 | inactive |
| CCN(Cc1ccncc1)Cc1ccc(OC)c(OC)c1 | inactive |
| COc1ccc(NC2CCCN(C(=O)COc3ccc(Cl)cc3C)C2)cc1OC (stereo not given) | inactive |
| COc1ccc(NC(=O)n2ncc3c(C)cccc32)cc1OC | inactive |
| CCCC(=Nc1ccc(N)cc1)C1=C(O)C(C(=O)OC)C(C)(C)CC1=O (stereo not given) | inactive |
| COc1ccc(N2CCN(C(CNC(=O)CC(C)(C)C)c3ccc4c(c3)OCO4)CC2)cc1 (stereo not given) | inactive |
| COC(=O)NCC(c1ccc2c(c1)OCO2)N1CCN(c2ccc(OC)cc2)CC1 (stereo not given) | inactive |
| COc1cc2c(cc1N)-c1ccc(N)cc1C2=O | inactive |
| COc1cc(/C=C/CN2CCN(Cc3ccc(C)o3)C(CCO)C2)ccc1O (stereo not given) | inactive |
| COc1ccc(/C=N/NC(=O)c2cc[n+]([O-])cc2)cc1O | inactive |
